Shown are actives, neighbours in structure and some others; about 7% of the full set was active somewhere.
Integrin act MD – activators of alpha7 integrin expression for muscular dystrophy. alpha7betagal myoblasts, beta-gal FDG fluorescence, 48 h. Potency, µM (titrated, usually from 38.3 µM), inactives show at the top dose activation, actives largely listed as activators. hit rate 0.064% among 350,000. AID 624291;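 further: potency means the concentration at half of the fitted maximal effect; 100% = response of the positive control SU9516; nearly all actives have a fitted effect of over 60% in size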
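Alpha7betagal+/- myoblasts (passage 13) were plated 16-24 hr, then exposed to compounds (1:260 dilution of DMSO stock) for 48 hours at 37C. After MPER lysis, β-galactosidase reporter activity was read as FDG fluorescence (ex 480/em 540) after 30 minutes.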
ATXN2 expr inh – reduces ATXN2 reporter expression in HEK-293 cells; HEK-293 ATXN2-luciferase reporter, luminescence, 24 h; hit rate 0.72% among 360,000; Potency, µM (top dose mostly 57 µM), inactives show top-dose activity change, negative = inhibition, hits mostly inhibitors; further: potency means the concentration at half of the fitted maximal effect; on the % scale 0 is the no-effect control and ±100 the full control effect; nearly all actives have a fitted effect of over 55% in size
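qHTS (up to 57 uM final) was run with 24 h compound exposure of reporter cells at 37 °C. Each well was multiplexed: SteadyGlo luminescence measured ATXN2-luciferase expression after a fluorogenic Gly-Phe-AFC viability readout (25 uM final).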
D3 antag – blocks the human D3 dopamine receptor; P35462; D3R cells, DiscoveRx beta-arrestin luminescence, antagonist mode; stronger effect = lower value; max response, negative = inhibition, %; hit rate 2.5% among 360,000; AID 652054; in the data active means max response below about -50%; inconclusive means no clear call, values can overlap the other calls; further: on the % scale 0 is the no-effect control and ±100 the full control effect
Target sequence (P35462 whole entry, looked up): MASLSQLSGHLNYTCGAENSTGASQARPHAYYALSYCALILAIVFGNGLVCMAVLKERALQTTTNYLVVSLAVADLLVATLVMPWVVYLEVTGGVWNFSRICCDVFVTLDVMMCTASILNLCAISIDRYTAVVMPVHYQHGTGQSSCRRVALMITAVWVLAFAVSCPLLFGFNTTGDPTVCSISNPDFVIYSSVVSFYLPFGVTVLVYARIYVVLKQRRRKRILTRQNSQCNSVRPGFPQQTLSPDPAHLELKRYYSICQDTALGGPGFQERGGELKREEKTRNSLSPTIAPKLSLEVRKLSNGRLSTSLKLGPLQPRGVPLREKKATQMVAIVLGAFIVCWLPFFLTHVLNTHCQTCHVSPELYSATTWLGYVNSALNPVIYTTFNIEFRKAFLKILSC
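Cells plated overnight at 1500 cells/well, then exposed to library compounds with dopamine controls for 90 minutes at 37 degrees C. DiscoveRx reagent added for 30–60 minutes at room temperature; luminescence read, quantitative HTS format.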
ATXN viability – viability counter-screen for ATXN expression inhibitors; S2 cells (HEK-293 line with an ATXN2-luciferase reporter) viability, CellTiter-Fluor protease fluorescence, 24 h; Potency, µM (highest dose often 56.7 µM), usual class: cytotoxic; hit rate 0.49% among 400,000; AID 651635; further: potency means the concentration at half of the fitted maximal effect; nearly all actives have a fitted effect of over 40% in size
DRD3 agonist – D3 dopamine receptor (human) agonism | AID 652048 | hit rate 0.58% among 410,000 | P35462 | D3R DiscoveRx beta-arrestin cells, luminescence, 90 min | max activation, %; in the data active means max activation above about 30%; further: 0% is about no effect
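Agonist-mode cell screen: cells plated at 1500/well and incubated overnight at 37 °C, then exposed to library compounds for 90 min at 37 °C. Detection reagent was added for 30–60 min at room temperature, and luminescence was read.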
IL1B secr inh – inflammasome signaling inhibition, IL-1 beta readout; THP-1 LPS/ATP IL-1B secretion, AlphaLISA, 16 h; stronger effect = lower value; AID 743279; hit rate 4.7% among 360,000; activity change, % at 57.5 µM; in the data active means activity change below about -50%; inconclusive means mostly about -30% to -49%; further: on the % scale 0 is the no-effect control and ±100 the full control effect
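THP-1 cells pretreated 1 hr with compounds (up to 57.5 uM final), then stimulated with LPS (250 ng/mL final) plus ATP (1.25 mM final); secreted IL-1B measured by AlphaLISA after 16 hr, decreased signal indicating inhibition.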
Numbers without * were called inactive; i = inactive; ? = inconclusive; · = no result shown; [ ] = dose if it differs, or a comment. Unless noted, the call rests on the fitted dose curve; in most records, active means well fitted curve in the direction sought with a large enough effect; inconclusive means small, poorly fitted or top-dose-only effect, or another doubt; inactive means no such curve, though single readings can be large; an effect the other way counts as inactive or inconclusive.

SMILES	Integrin act MD	ATXN2 expr inh	D3 antag	ATXN viability	DRD3 agonist	IL1B secr inh
CN(C)c1ccc(SC#N)cc1	-27.4%	-17.8%	-13.6	i	-3.8	-99.4*
COc1cc(SC)ccc1C(=O)N1CCN(c2ccc(O)cc2)CC1	-21.1%	-37.7%	0.1	i	1.2	23.7
CN1CCCC1CCNc1ccc2c(=O)c3ccccc3oc2c1 (stereo not drawn)	-21.1%	-33.6%	15.0	·	1.1	-82.7*
CCCCSCc1[nH]c(=O)[nH]c1C(=O)CCCCC(=O)OCC	1.7%	-2.2%	-4.1	i	-2.4	4.6
Cc1nc2ccccc2c(=O)n1-c1cccc(NC(=O)c2cccs2)c1	0.0%	-20.3%	-0.9	i	-8.6	-50.7*
NS(=O)(=O)c1ccc(NCc2c(F)cccc2Cl)cc1	4.5%	8.5%	-12.6	i	-1.3	-2.4
CSC1=C(C#N)C(c2ccccc2Cl)C2=C(N1)c1ccccc1C2=O (stereo not drawn)	-11.0%	-18.4%	-7.3	?	1.6	-97.9*
CS(=O)(=O)c1ccc(C(=O)OCc2nnc(-c3ccccc3)o2)cc1[N+](=O)[O-]	-68.2%	?	-59.9*	?	-15.3	-69.6*
O=C(NNS(=O)(=O)c1ccc(F)cc1F)C1Cc2c(ccc3ccccc23)O1 (stereo not drawn)	-17.9%	-15.6%	18.6	i	2.9	39.4
COc1ccc(-c2noc(CCCC(=O)NC3CCCCC3)n2)cc1OC	-4.3%	-20.2%	-10.6	i	-26.5	18.5
CCc1ccc(/C=C2/SC(N3CCOCC3)=NC2=O)cc1	0.6%	28.3%	4.1	i	10.4	-50.3*
Cc1cccc(Oc2sc(C(=O)c3ccccc3)c(N)c2C#N)c1	-0.8%	-30.9%	-12.2	i	-11.8	-85.9*
O=C(c1ccc(Oc2ccc([N+](=O)[O-])cc2)cc1)N1CCCCCC1	-23.7%	-15.0%	-17.0	i	-5.2	-77.7*
C=C1SC(Nc2c(C)cc(C)cc2C)=NC12CCCCC2	-56.4%	-10.2%	-54.4*	?	-24.5	-68.6*
Nc1ncnc2c(C3OC(CO)C(O)C3O)scc12 (stereo not drawn)	?	?	0.0	?	-0.6	-115.6*
COc1ccc2nc(NC(=O)CN3CCOCC3)sc2c1	24.9%	18.8%	14.6	i	-3.7	-18.1
Oc1ccc(N=Nc2c(O)ccc3ccccc23)cc1	-22.0%	-14.5%	?	?	-23.9	-51.1*
COCc1nnc(NC(=O)c2ccc(S(=O)(=O)N(C)c3ccccc3)cc2)o1	0.0%	?	-55.9*	i	-12.9	-2.5
Cc1ccc(Cl)cc1NC(=O)CC(O)(C(F)(F)F)C(F)(F)F	-68.1%	?	14.5	?	3.4	-82.6*
COc1ccc(CC(=O)Nc2nc(C)cs2)cc1	17.0%	12.4%	13.7	i	-5.3	5.3
Nn1cnnc1N/N=C/c1cc(Br)cc(Br)c1O	-11.8%	?	-90.0*	i	-9.2	-66.7*
Cc1ccc2nc(-c3ccc(NC(=O)COC(=O)c4ccc(Br)o4)cc3)sc2c1	-7.5%	-28.7%	17.4	?	-1.9	28.1
CCCN1C(=O)/C(=C/c2c(NCCCOCC)nc3c(C)cccn3c2=O)SC1=S	-12.5%	?	2.6	i	0.3	19.6
Cc1cccc(CN2CCN(CC(=O)NCCCN3CCN(c4ccc(F)cc4)CC3)C2=O)c1	-30.0%	-23.3%	?	?	-47.1	-56.2*
O=C(NCc1ccc2c(c1)OCO2)C1Cc2ccccc2CN1C(=O)c1ccco1 (stereo not drawn)	7.5%	0.0%	12.7	i	5.4	-2.3
SMILES	Integrin act MD	ATXN2 expr inh	D3 antag	ATXN viability	DRD3 agonist	IL1B secr inh
CCN=C1S/C(=C\c2cc(Cl)c(OC)c(OC)c2)C(=O)N1CC	21.7%	-10.0%	-21.3	i	-0.1	-13.6
O=S(=O)(c1ccc2c(c1)OCCO2)N1CCN(Cc2ccc3c(c2)OCO3)CC1	-6.3%	-2.5%	-50.4*	i	2.2	64.8
Cc1cc(O)c(C(=O)/C=C/c2ccccc2Br)c(=O)o1	-11.6%	76.1%	14.7	i	14.1	-76.8*
CC(NC(=O)OCc1ccccc1)c1ccccc1 (stereo not drawn)	3.3%	-1.0%	-9.8	i	0.7	-24.1
O=S(=O)(c1ccccc1)N1CCN(S(=O)(=O)c2ccccc2)c2ccccc21	30.3%	-13.2%	-0.9	i	-24.4	-9.7
N=C1SCC(=O)N1c1ncc(Cc2ccccc2Cl)s1	-46.6%	?	-7.6	?	-4.9	-102.3*
COc1cccc(C2CC(c3ccccc3)=NN2S(=O)(=O)c2ccc(C)cc2)c1OC (stereo not drawn)	4.1%	?	-17.8	i	-1.7	-7.8
O=C(COC(=O)C1=COCCO1)Nc1cc(Cl)c(Cl)cc1Cl	-18.5%	-7.8%	13.1	i	-2.5	23.6
CCN1C(=NCC2CC2)N[C@@H](c2ccccc2)C(C(=O)OC)=C1C	2.2%	2.8%	-22.2	i	-20.3	7.3
C=CCOc1ccccc1CNc1cccc(F)c1	20.0%	-3.9%	8.5	i	0.7	-5.2
O=C(O)c1ccccc1C(=O)c1ccc2c(c1)N(Cc1ccc(Cl)c(Cl)c1)C(=O)CO2	0.5%	-19.7%	-5.3	?	-12.2	-52.9*
COc1cc2c(cc1OC)C(c1ccc(-c3ccc(Cl)c(Cl)c3)o1)=NCC2	-61.4%	?	49.0	i	5.7	-59.3*
Cc1ccc(NC(=S)N2CCSC2c2cccs2)cc1 (stereo not drawn)	-0.9%	-6.1%	-15.1	i	1.1	-82.4*
COc1ccccc1NC(=O)Nc1nc(C(C)(C)C)cs1	4.3%	4.3%[11.3 µM]	-20.4	i	-14.6	-83.1*
CC(C)N(C(=O)[C@H]1C[C@H](CC(=O)NCc2cccc(C(F)(F)F)c2)C(=O)N2CCc3c([nH]c4cc(CCC(=O)N(C)C)ccc34)[C@]12C)C(C)C	-24.0%	?	0.0	15.8µM*	11.1	-66.9*
COc1ccc(-n2nc(C#N)c(Cl)cc2=O)cc1	-60.4%	?	-104.4*	·	-13.1	-105.8*
COc1ccc(Nc2ncnc3c2cnn3Cc2ccccc2)cc1	4.1%	-8.8%	-29.1	i	-11.3	-54.5*
Cc1ccc(NC(=O)CN2CCN(C(=O)c3ccco3)CC2)cc1	-9.5%	-18.7%	-8.1	i	14.4	9.8
COc1ccc2[nH]c3c(c2c1)CCN1C(=O)C(CC(=O)NCCC2=CCCCC2)C[C@H](C(=O)N2CCOCC2)[C@@]31CCC1CCCC1 (stereo partly drawn)	17.3%	0.2%	-52.2*	i	29.6	-2.0
COC(=O)c1ccc(N2CCc3ccccc32)c([N+](=O)[O-])c1	-29.7%	-8.4%	-28.6	i	-4.0	0.0
